Screens as filed in PubChem BioAssay.
Most compounds without a hit are left out; they make up all but 4.3% or so of the library.
NR3A LBD binder – modulators (binders) of human NR3A ligand-binding domain; NR3A LBD differential scanning fluorimetry, Tm shift; 0% = protein alone, 100% = glycine-bound protein; Tm shift relative to glycine control, % at 25 µM; hit rate 2.5% among 340,000;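 active = melting temperature shift of at least 10% of the positive control shift, at one fixed dose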
HGIII-sPLA2 inh – Inhibits HGIII-sPLA2 liposome hydrolysis, primary screen. hit rate 0.56% among 370,000. QFRET BODIPY PC-A2 liposome hydrolysis, fluorescence. inhibition, % at 12.2 µM;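 active = inhibition above mean plus 3 SD of compounds lying within the high and low control bounds, cut at about 19% in these data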;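 note: 0% = median of test compound wells and 100% = no enzyme DMSO wells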
Target sequence (Q9NZ20 whole entry, looked up): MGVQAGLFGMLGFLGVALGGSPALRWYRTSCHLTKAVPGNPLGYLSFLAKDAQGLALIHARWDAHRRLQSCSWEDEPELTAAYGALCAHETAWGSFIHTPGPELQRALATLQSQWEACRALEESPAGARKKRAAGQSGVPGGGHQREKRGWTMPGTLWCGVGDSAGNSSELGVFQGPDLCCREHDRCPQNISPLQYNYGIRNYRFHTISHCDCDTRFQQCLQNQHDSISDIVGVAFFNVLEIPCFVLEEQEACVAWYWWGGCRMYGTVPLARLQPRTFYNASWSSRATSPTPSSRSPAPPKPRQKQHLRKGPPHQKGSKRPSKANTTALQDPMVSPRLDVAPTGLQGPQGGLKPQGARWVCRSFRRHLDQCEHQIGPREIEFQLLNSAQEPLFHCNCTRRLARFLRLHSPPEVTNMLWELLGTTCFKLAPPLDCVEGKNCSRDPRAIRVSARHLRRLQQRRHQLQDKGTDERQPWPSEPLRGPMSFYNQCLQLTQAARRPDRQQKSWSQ
ADAM10 inh – ADAM10 inhibition, QFRET primary screen; O14672; recombinant ADAM10, EDANS/DABCYL FRET peptide cleavage, 3 h; inhibition, % at 7 µM; hit rate 0.62% among 370,000;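 active = inhibition above a per-campaign cutoff equal to the mean of compounds falling between control-based bounds plus 3 SD, cut at about 20% in these data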;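 note: 0% = DMSO wells while the 100% control is not disclosed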
FAS TE block – FAS thioesterase (human) inhibition; recombinant FAS-TE, OMFH fluorogenic substrate, fluorescence endpoint; inhibition, % at 15 µM; hit rate 0.67% among 360,000; AID 602261; P49327;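 active = compounds whose normalised, plate-corrected inhibition of enzyme fluorescence in the single-dose primary screen is 50% or more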;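 note: 0% = DMSO with enzyme and 100% = substrate without enzyme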
ADAM17 inh – inhibitors of human ADAM17; P78536; recombinant ADAM17, EDANS/DABCYL FRET peptide cleavage; inhibition, % at 6.95 µM; hit rate 0.83% among 370,000;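 active = inhibition above the mean of compounds lying between control limits plus 3 SD, set per campaign, cut at about 8.5% in these data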;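 note: 0% = DMSO-only wells as the low control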
ADAM10 confirm – confirmation of inhibitors of human ADAM10. shares compounds with ADAM10 inh. ADAM10 QFRET peptide cleavage, EDANS fluorescence. inhibition, % at 6.95 µM. hit rate 1% among 2,100. AID 743208;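 active = inhibition above about 20% chosen separately for each screening run, limit read from the data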;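 note: 0% = DMSO wells and 100% = marimastat wells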
ADAM17 ctr – ADAM17 inhibition, counter-screen for ADAM10 exosite hits; shares compounds with ADAM10 inh; ADAM17 QFRET peptide cleavage, EDANS fluorescence; inhibition, % at 6.95 µM; hit rate 0.5% among 2,100;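 active = mean triplicate inhibition above the solvent-only control wells' mean plus 3 SD, cut at about 12% in these data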;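 note: 0% = DMSO wells and 100% = marimastat wells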
ADAM10 ctr – inhibits human ADAM10 in ADAM17 exosite counter-screen | recombinant ADAM10, EDANS/DABCYL FRET peptide cleavage, 3 h | hit rate 47% among 2,900 | AID 743256 | inhibition, % at 6.95 µM | shares compounds with ADAM17 inh;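 active = mean inhibition over the triplicate runs exceeds the activity threshold set in the earlier primary screen, cut at about 20% in these data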;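 note: 0% = DMSO wells and 100% = marimastat wells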
ADAM17 confirm – human ADAM17 inhibition, confirmation. hit rate 65% among 2,900. shares compounds with ADAM17 inh. recombinant ADAM17, EDANS/DABCYL QFRET peptide cleavage. inhibition, % at 6.95 µM;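 active = mean inhibition across replicates above the hit cutoff set in the primary screen, cut at about 8.5% in these data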;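 note: 0% = DMSO wells and 100% = marimastat wells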
* marks the source's active call; other numbers are inactive results; nt = no result given.

SMILES	NR3A LBD binder	HGIII-sPLA2 inh	ADAM10 inh	FAS TE block	ADAM17 inh	ADAM10 confirm	ADAM17 ctr	ADAM10 ctr	ADAM17 confirm
CC(C)(C)OC(=O)NCc1ccc(CNC(=O)c2[nH]cnc2C(=O)N[C@@H](Cc2ccccc2)C(=O)OC(C)(C)C)cc1	-8	-6	42*	18	14*	12	3	56*	27*
Cc1nc2ccc(NC(=O)c3ccc(S(=O)(=O)N(C)c4ccccc4)cc3)cc2s1	-4	-29	29*	21	16*	6	2	18	13*
CCC(NC(=O)c1ccc2c(c1)c(C)c(C)n2Cc1ccc(Cl)cc1)c1ccccc1 (configuration not stated)	nt	3	-2	nt	-6	nt	nt	nt	nt
NS(=O)(=O)c1ccc(NC(=O)CSc2nc3ccccc3c(=O)n2-c2ccc(Br)cc2)cc1	nt	-14	17	nt	-1	nt	nt	nt	nt
Cn1nc(C(C)(C)C)cc1C(=O)N1CCCCC1c1cc(C(=O)Nc2ccc(F)c(Cl)c2)no1 (configuration not stated)	nt	-18	20*	22	12*	5	2	20*	12*
O=C(Nc1ccc(Cl)cc1)OC1CCC12CCC(c1ccccc1)CC2 (configuration not stated)	nt	-5	10	nt	3	nt	nt	nt	nt
COc1ccc(-c2csc(NC(=O)CN3C(=O)CCC3=O)n2)cc1	-1	4	-14	-3	-5	nt	nt	nt	nt
O=C(CN(Cc1cccs1)S(=O)(=O)c1ccc(S(=O)(=O)NC2CCCCC2)cc1)Nc1ccccc1	13*	-19	36*	35	17*	11	3	50*	25*
CC(C)(C)NC(=O)C(c1cccnc1)N(C(=O)c1cnc[nH]1)c1ccc(C(C)(C)C)cc1 (configuration not stated)	nt	-12	4	nt	1	nt	nt	nt	nt
CC(O)(c1cccc(F)c1)c1nc(-c2cccc(C(F)(F)F)c2)cs1 (configuration not stated)	nt	2	23*	43	11*	7	2	45*	28*
COc1ccc(NC(=O)CN(c2ccc(OC)c(Cl)c2)S(=O)(=O)c2ccccc2)c(OC)c1	-6	-11	34*	40	14*	7	2	30*	17*
COc1ccc(OC)c(NC(=O)C2C3C=CC(C3)C2C(=O)NCc2ccccn2)c1 (configuration not stated)	-2	4	30*	-7	9.6*	-1	-1	3	8
C#CCNC(=O)C[C@H]1C[C@@]2(C(=O)OC)C(=C[C@H](C(C)(C)C)O[C@@H]2C)N(Cc2ccc(Cl)cc2Cl)C1=O	nt	-2	8	nt	3	nt	nt	nt	nt
Cc1ccccc1NS(=O)(=O)c1cc(C(=O)Nc2cccc([N+](=O)[O-])c2)ccc1C	24*	-61	27*	40	11*	6	2	36*	22*
C[C@H](NC(=O)c1nc[nH]c1C(=O)N[C@@H](Cc1ccccc1)C(=O)OC(C)(C)C)c1ccccc1	-14	3	37*	17	18*	10	3	55*	28*
COc1ccc(NC(=O)c2cc(-c3cc(F)ccc3OC(C)C)n[nH]2)c(OC)c1	nt	0	21*	21	15*	7	5	11	6
Cc1ccccc1N=C(NOCc1ccc(Cl)cc1Cl)c1nonc1N	-3	-11	20*	39	9.6*	14	3	33*	24*
CN(Cc1ccccc1)c1ccc(C(CC(N)=O)NC(=O)c2ccc(Br)cc2)cc1[N+](=O)[O-] (configuration not stated)	-3	-2	38*	20	15*	6	1	21*	13*
O=c1c2ccccc2oc2cc(-c3ccc4cc[nH]c4c3)ccc12	-2	-3	-140	-5	-40	nt	nt	nt	nt
C[N+]1=C2N[C@@H](c3ccccc3)CC(=O)N2/C(=C\c2ccccc2)[C@@H]1Cc1ccccc1	nt	-4	2	nt	0	nt	nt	nt	nt
COc1ccccc1N1CCN(S(=O)(=O)c2ccc3c(c2)CCC(=O)N3)CC1	nt	-3	6	nt	1	nt	nt	nt	nt
Fc1cccc(Cl)c1CSc1nnc(CNc2ccccc2)o1	-5	-27	24*	24	14*	0	0	12	7
Cc1ccccc1CN1CCCCC(NC(=O)c2cc(-c3ccccc3)no2)C1=O (configuration not stated)	nt	-5	5	nt	1	nt	nt	nt	nt
COC(=O)c1cc2cc(NS(=O)(=O)c3ccc(C)cc3)ccc2s1	0	-75	28*	21	15*	9	3	17	10*
COC(=O)c1cccc(NC(=O)c2cccc([N+](=O)[O-])c2)c1	1	9	-8	16	-6	nt	nt	nt	nt
SMILES	NR3A LBD binder	HGIII-sPLA2 inh	ADAM10 inh	FAS TE block	ADAM17 inh	ADAM10 confirm	ADAM17 ctr	ADAM10 ctr	ADAM17 confirm
CCN(CC)CCCNC(=O)c1cn(C(C)c2ccccc2)nn1 (configuration not stated)	nt	1	-9	nt	5	nt	nt	nt	nt
C#Cc1cccc(OC[C@@H](O)CN2CCC(C(O)(c3ccccc3)c3ccccc3)CC2)c1	nt	-19	6	nt	2	nt	nt	nt	nt
COc1ccc(S(=O)(=O)Nc2cc(OC)c(NC(=O)c3ccco3)cc2OC)cc1	-6	-16	21*	25	8	1	0	nt	nt
CCCCN1C(=O)N2Cc3ccccc3C2CS1(=O)=O (configuration not stated)	nt	3	1	nt	0	nt	nt	nt	nt
CC(C)CN1C(=O)[C@@]2(CC(=O)N(C)C2c2ccccc2)c2cc(-n3cc(CN(C)C)nn3)ccc21 (some centres not stated)	nt	11	-13	nt	0	nt	nt	nt	nt
O=C(OCC#CCSc1nnc(-c2cccc3ccccc23)o1)c1cc(F)c(F)c(F)c1	nt	1	-4	nt	-4	nt	nt	nt	nt
